Where a name gives a salt, the structure may show the parent alone. Values without a mark were called inactive. Rule as the data show it: active = 2 or more and inactive = the rest.

The first assay has as its system S. cerevisiae AD1-9 (efflux-pump deficient), vegetative growth in YPD. In words: growth sensitivity score (doubling time z-score vs DMSO controls); higher = slower growth, strongly negative scores also mark growth inhibition (complete suppression), active = hit call of the paper. Put shortly:
(§1)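 Optical density of Saccharomyces cerevisiae cultures in microtiter plates was followed every 15 min for 24 hours after seeding at an OD600 of 0.065. Eight solvent-only wells were run per experiment. Growth sensitivity scores were found by subtracting the solvent-only mean from the compound mean and dividing by the solvent-only standard deviation.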
With `CC(C)(C)NCC(O)c1ccc(O)c(CO)c1` (stereo unspecified) [Salbutamol sulfate] (stock concentration (mM, diluted 1:100): 9.7), the growth sensitivity score is -1.51.
Turning to `Nc1ccc2cn[nH]c2c1` [6-Aminoindazole] (stock concentration (mM, diluted 1:100): 10), the growth sensitivity score was -1.63.
Turning to `CN1CCN(C2=Nc3cc(F)ccc3Cc3ccccc32)CC1` [Fluperlapine] (stock concentration (mM, diluted 1:100): 10), the growth sensitivity score was 2.12 (active).
`C[C@H]1[C@H](OC(=O)CCC(=O)O)O[C@@H]2O[C@@]3(C)CC[C@H]4[C@H](C)CC[C@@H]1[C@@]24OO3` [Artesunate] (stock concentration (mM, diluted 1:100): 10): the growth sensitivity score is 23.2 (active).
Take `Cc1sc(N)c(C(=O)c2cccc(C(F)(F)F)c2)c1C` (stock concentration (mM, diluted 1:100): 10): the growth sensitivity score is 143 (active).
Still for that read-out and setting: with `CN(CCO)CC(O)Cn1cnc2c1c(=O)n(C)c(=O)n2C` (stereo unspecified) [Xanthinol nicotinate] (stock concentration (mM, diluted 1:100): 10) the figure was 0.36.
As to `CN(C)CCc1c[nH]c2ccc(Cn3cncn3)cc12` [Rizatriptan benzoate] (stock concentration (mM, diluted 1:100): 10), the growth sensitivity score was -1.17.

Another assay relates to S. cerevisiae BY4741 (wild-type), vegetative growth in YPD. Described as above. Put shortly: as §1
For `CN(CCOc1ccc(CC2SC(=O)NC2=O)cc1)c1ccccn1` (stereo unspecified) [Rosiglitazone maleate] (stock concentration (mM, diluted 1:100): 7.6), the growth sensitivity score was 1.82.
The same measure, in the same setting: with `COCC1=C(C(=O)OC(C)OC(=O)OC(C)C)N2C(=O)[C@@H](NC(=O)/C(=N\OC)c3csc(N)n3)[C@H]2SC1` (stereo partly specified) [Cefpodoxime proxetil] (stock concentration (mM, diluted 1:100): 7.7) the figure was -1.13; with `CCOC(=O)[C@H](CCc1ccccc1)N[C@H]1CCc2ccccc2N(CC(=O)O)C1=O` [Benazepril hydrochloride] (stock concentration (mM, diluted 1:100): 9.2), 1.72.
For the compound `CNNCc1ccc(C(=O)NC(C)C)cc1` [Procarbazine hydrochloride] (stock concentration (mM, diluted 1:100): 8.6), the growth sensitivity score is 0.69.
Turning to `CC(C)[C@H](N)C(=O)OCCOCn1cnc2c(=O)nc(N)[nH]c21` [Valaciclovir hydrochloride] (stock concentration (mM, diluted 1:100): 9), the growth sensitivity score is 0.36.
For the compound `O=C(O[C@@H]1Cc2c(O)cc(O)cc2O[C@@H]1c1cc(O)c(O)c(O)c1)c1cc(O)c(O)c(O)c1` [Epigallocatechin gallate] (stock concentration (mM, diluted 1:100): 10), the growth sensitivity score is 0.97.
In the case of `CN(C)CCCSc1ccccc1NC(=O)/C=C/c1ccccc1` [Cinanserin] (stock concentration (mM, diluted 1:100): 10), the growth sensitivity score is 1.35.
Regarding `C=CC1=C(C(=O)O)N2C(=O)[C@@H](NC(=O)/C(=N\O)c3csc(N)n3)[C@H]2SC1` [Cefdinir] (stock concentration (mM, diluted 1:100): 10), the growth sensitivity score is -0.67.
Same read-out and setting: the value for `NC1CCN(c2cccc(Cl)n2)CC1` (stock concentration (mM, diluted 1:100): 10) was -0.16; that for `CN(Cc1cnc2nc(N)nc(N)c2n1)c1ccc(C(=O)N[C@@H](CCC(=O)O)C(=O)O)cc1` [Methotrexate] (stock concentration (mM, diluted 1:100): 14.6) was -0.16; that for `CC(=O)OCC(CCn1cnc2cnc(N)nc21)COC(C)=O` [Famciclovir] (stock concentration (mM, diluted 1:100): 10) was -1.36.
On the same count and under the same terms, the value for `CN(C)CCC(c1ccc(Cl)cc1)c1ccccn1` (stereo unspecified) [Chlorpheniramine] (stock concentration (mM, diluted 1:100): 10) was -0.56; that for `CC(C)c1ccc2c(c1)c(SC(C)(C)C)c(CC(C)(C)C(=O)O)n2Cc1ccc(Cl)cc1` [Tocris-1311] (stock concentration (mM, diluted 1:100): 10) was -0.4.
On the same count and under the same terms, the value for `CSc1nc2cc(Cl)c(Oc3cccc(Cl)c3Cl)cc2[nH]1` [Triclabendazole] (stock concentration (mM, diluted 1:100): 10) was 168 (active).

These data come from the supplement of paper PMC3414501.
